HT1080-NT tox: kills 2HG-producing HT-1080-NT fibrosarcoma cells; AID 686970; hit rate 1.6% among 360,000; Potency, µM (series often up to 46.1 µM), for the others: at the highest dose activity, negative = less viability, hits mostly cytotoxic; HT-1080-NT fibrosarcoma viability, CellTiter-Glo ATP luminescence, 48 h;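 also: NT is the 2HG producing partner of a matched IDH1 knockdown line; potency is read from the fitted curve at half-maximal effect; 0% = DMSO-treated cells and -100% = media-only wells without cells; nearly all actives have a fitted effect of over 55% in size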
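Compounds were tested in concentration-response format on HT-1080-NT cells for 48 hours at 37 degrees C. Cell viability came from CellTiter-Glo luminescence; curves were classified by r2, response magnitude and activity.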
HT1080 IDH1KD tx: HT-1080 IDH1 knockdown cell toxicity (counter line) | HT-1080 IDH1 knockdown viability, ATP luminescence, 48 h | Potency, µM (titrated, usually from 46.1 µM), for inactives: top-dose activity, negative = toxicity, hits mostly cytotoxic | hit rate 2% among 360,000 | AID 686971;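 also: potency is read from the fitted curve at half-maximal effect; 0% = DMSO wells and -100% = cell-free medium wells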
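Cytotoxicity counter-line: IDH1KD HT-1080, 48 h, CellTiter-Glo. Curves classed by r2, magnitude and activity.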
TDP1 cell CPT: DT40-hTDP1 cell growth loss with CPT. chicken DT40 Tdp1-/-;hTDP1 cells + 20 nM CPT, ATP luminescence, 48 h. hit rate 12% among 420,000. Potency, µM (highest dose often 46.2 µM), without a hit: at the highest dose activity change, negative = growth inhibition, most hits filed as inhibitors; also: potency is read from the fitted curve at half-maximal effect; nearly all actives have a fitted effect of over 55% in size
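Cell growth measured by CellTiter-Glo luminescence after a minimum 48 h, 37 C compound exposure with 20 nM CPT in Tdp1-knockout DT40 cells stably expressing hTDP1, seeded 400/well; qHTS titration format.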
DT40 TDP1 no CPT: qHTS for Inhibitors of human tyrosyl-DNA phosphodiesterase 1 (TDP1): qHTS in cells in absence of CPT. Potency, µM (doses to about 46.2 µM), for inactives: at the top dose activity change, negative = growth inhibition, usual class: inhibitors. DT40 Tdp1-/- hTDP1 cells, no CPT, ATP luminescence, 48 h. AID 686978, 2013. hit rate 15% among 420,000; also: potency is read from the fitted curve at half-maximal effect; nearly all actives have a fitted effect of over 55% in size
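Luminescent ATP content (CellTiter-Glo) served as the growth readout. Knockout chicken DT40 cells expressing human TDP1 were exposed to compounds without camptothecin for a minimum 48 hr at 37 °C.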
IL-1B inflam inh: inflammasome signaling inhibition, IL-1 beta readout; THP-1 LPS/ATP IL-1B secretion, AlphaLISA, 16 h; active compounds read low; activity change, % at 57.5 µM; hit rate 4.7% among 360,000; AID 743279; in the data active = activity change below about -50%; inconclusive = mostly about -30% to -49%
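Secreted IL-1B measured by AlphaLISA bead assay after 16 h compound exposure of THP-1 cells; compounds (final up to 57.5 uM) added 1 h before LPS (250 ng/mL) and ATP (1.25 mM) stimulation; lower signal means less secretion.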
* = called active by the depositor; i = inactive; ? = inconclusive; . = no result given; [ ] = dose if it differs, or a comment. Rows were chosen to be rich in hits. Some 19% of all compounds tested hit in one or more screens of this group. Unless noted, calls follow the shape of the dose curve; as a rule, active = well fitted curve in the direction sought with a large enough effect; inconclusive = small, poorly fitted or top-dose-only effect, or another doubt; inactive = no such curve, though single readings can be large; an effect the other way counts as inactive or inconclusive. Unless noted, % is scaled to controls: 0 for no effect and ±100 for the full control effect.

SMILES | HT1080-NT tox | HT1080 IDH1KD tx | TDP1 cell CPT | DT40 TDP1 no CPT | IL-1B inflam inh
Fc1ccc(Nc2nc(-c3ccncc3)nc3ccccc23)cc1F | -8% | -2% | . | . | -5
O=[N+]([O-])c1ccc(NNS(=O)(=O)c2cc(Cl)ccc2Cl)nc1 | -2% | -5% | 21µM* | ? | -5
CCN(CC(=O)Nc1c(F)cccc1F)C(=O)c1ccc(=O)n(C)n1 | 2% | 3% | 5% | 10% | 5
CN1CCN(C(=O)C2CCCCC2)CC1 | . | . | -9% | -1% | .
Cc1[nH]c2ccccc2c1C(O)CN1CCN(c2cccc(C(F)(F)F)c2)CC1 (centres undefined) | ? | ? | 23µM* | 18µM* | -103*
Cc1ccc(O)c(C(=O)c2cnc3c(c2)CN(CCC(C)C)C(=O)N3)c1 | ? | ? | 10µM* | 12µM* | -15
COc1ccc(C(=O)c2sc(NC(C)C)nc2N)cc1OC | ? | -4%[9.24 µM] | ? | 23µM* | -109*
CCOc1ccccc1N(C)C(=O)Cn1ncc2c([nH]c3ccc(C)cc32)c1=O | ? | ? | ? | ? | -6
COC(=O)C1=C(C)NC(C)=C([N+](=O)[O-])[C@@H]1c1ccccc1C(F)(F)F | . | . | 30µM* | 30µM* | .
Cc1c(-c2nc(-c3ccc4c(c3)OCO4)no2)nnn1-c1cccc(C(F)(F)F)c1 | . | . | 9% | -22% | .
COc1ccc(CCn2c(N3CCN(C)CC3)nc3c2c(=O)[nH]c(=O)n3C)cc1 | 11% | 11% | -11% | -17% | 4
COc1ccc(-n2ncc3c(NCc4ccco4)ncnc32)cc1 | -6% | 7% | -7% | -14% | -5
COc1cccc(C(=O)Cn2c(=N)n(C)c3ccccc32)c1 | ? | ? | 13µM* | 21µM* | -10
Cc1ccc(CCNC(=O)C2CCCN(S(=O)(=O)c3ccc4c(c3)oc(=O)n4C)C2)cc1 (centres undefined) | . | . | -25% | -26% | .
CCCCC(CCC(=O)Nc1ccccc1C(=O)OCC)C(=O)O (centres undefined) | 0% | 10% | -24% | -20% | 46
O=C(O)CN(CC(=O)O)CC1=CC2C(=CC1=O)Oc1cc(O)c(CN(CC(=O)O)CC(=O)O)cc1C21OC(=O)c2ccccc21 (centres undefined) | . | . | -21% | ? | .
OC1CCCN(Cc2cn(Cc3ccccc3)nc2-c2cc3ccccc3o2)C1 (centres undefined) | -24% | ? | ? | 18µM* | ?
COc1ccc(COc2cc(-c3cccc(OC)c3)nc3ccc(N)cc23)cc1 | 0.82µM* | 2.1µM* | 1.5µM* | 1.5µM* | 14
Cc1ccc2c(c1)c1c(c(=O)n(-c3ccccc3C)c(=O)n1CC(=O)NCc1ccccc1)n2C | . | . | ? | 18µM* | .
CCCCC(=O)Nc1sc(C(=O)N(CC)CC)c(C)c1C(=O)OC | 0% | -4% | ? | 18µM* | 0
Cc1c(S(=O)(=O)N2CCN(c3ccc(F)cc3)CC2)c(=O)n(C)c(=O)n1C | 2% | -3% | -8% | 4% | 13
Oc1ccccc1N=Cc1c(O)ccc2ccccc12 | ? | 18µM* | ? | -17% | 35
O=C(N/N=C/c1cccc(OC(=O)N2CCOCC2)c1)c1cccs1 | -9% | -8% | -22% | ? | 22
CCN(CC)c1ccc(/C=C2/C(=O)c3ccc(C(=O)O)cc3C2=O)cc1 | 1% | 4% | 17% | 8% | 33
CC(C)(C)OC(=O)N/N=C\C=C\c1ccc2c(c1)OCO2 | 0% | -1% | 4% | 9% | ?
SMILES | HT1080-NT tox | HT1080 IDH1KD tx | TDP1 cell CPT | DT40 TDP1 no CPT | IL-1B inflam inh
COc1cc2c(cc1OC)C(SC)=NC1(CCCC1)C2 | -24% | -7% | 16µM* | 15µM* | ?
CC(C)CN1CC(C)C(=O)NC1=S (centres undefined) | 5% | 11% | -7% | -2% | 10
Cc1cc(OCc2cc(C(=O)N(C)C3CCOC3)no2)cc(C)c1Cl (centres undefined) | -5% | -19% | 16µM* | 16µM* | -18
O=C(Nc1nc(COc2ccccc2)cs1)C1CCC1 | -2% | -6% | 23µM* | 16µM* | ?
N#Cc1ccc(C(=O)NCCCSc2ccccc2)cc1 | -3% | -15% | ? | 21µM* | 14
COc1ccc(/C=C/C(=O)NCC2Cc3cccc(-c4nc(C)cnc4C)c3O2)cc1OC (centres undefined) | . | . | 9% | -4% | .
COc1cccc(NC(=O)C2CC(=O)N(c3ccc(Br)cc3)C2)c1 (centres undefined) | . | . | -2% | -8% | .
Cc1ccc(C(=O)c2c(NC(=O)CSc3nnc(N)s3)sc3c2CCCC3)cc1 | -7% | -12% | ? | ? | -72*
Cc1noc(C)c1NC(=O)N(C)C[C@@H]1Oc2ccc(NS(=O)(=O)c3c(C)noc3C)cc2C(=O)N([C@H](C)CO)C[C@H]1C | -19% | 6% | -8% | 8% | 23
c1ccc(-c2nc3nc4ccccc4nc3n2CC2CCCO2)cc1 (centres undefined) | 8% | 6% | ? | 15µM* | -3
CCN1C(=O)C(O)(CC(=O)C(C)(C)C)c2cc(Br)ccc21 (centres undefined) | -1% | 16% | -8% | ? | 6
COc1ccc(OC)c(NC(=O)Cn2nc3c(cc2=O)CCCC3)c1 | . | . | -20% | ? | .
CCCCCCCCCCCCCCC(C(=O)O)C(O)(CC(=O)OC)C(=O)O (centres undefined) | . | . | 10µM* | 8.2µM* | .
CNc1ncnc2c1ncn2[C@H]1CN(Cc2cccc3ccccc23)C[C@@H](CO)O1 | 29% | 9% | 23µM* | ? | 20
CC1Cc2ccccc2N1C(=O)CSc1nn2c(=O)c(C(C)(C)C)nnc2s1 (centres undefined) | ? | ? | ? | ? | -96*
